{"source": "PubChem BioAssay (Tox21)", "note": "Records with an inconclusive call do not appear. A number with no mark means an inactive call. Calls follow the shape of the full dose curve. % is scaled to controls: 0 for no effect and ±100 for the full control effect."}
{"target": "Thyrotropin receptor (Homo sapiens) (UniProt P16473)", "sequence (P16473 whole entry, looked up)": "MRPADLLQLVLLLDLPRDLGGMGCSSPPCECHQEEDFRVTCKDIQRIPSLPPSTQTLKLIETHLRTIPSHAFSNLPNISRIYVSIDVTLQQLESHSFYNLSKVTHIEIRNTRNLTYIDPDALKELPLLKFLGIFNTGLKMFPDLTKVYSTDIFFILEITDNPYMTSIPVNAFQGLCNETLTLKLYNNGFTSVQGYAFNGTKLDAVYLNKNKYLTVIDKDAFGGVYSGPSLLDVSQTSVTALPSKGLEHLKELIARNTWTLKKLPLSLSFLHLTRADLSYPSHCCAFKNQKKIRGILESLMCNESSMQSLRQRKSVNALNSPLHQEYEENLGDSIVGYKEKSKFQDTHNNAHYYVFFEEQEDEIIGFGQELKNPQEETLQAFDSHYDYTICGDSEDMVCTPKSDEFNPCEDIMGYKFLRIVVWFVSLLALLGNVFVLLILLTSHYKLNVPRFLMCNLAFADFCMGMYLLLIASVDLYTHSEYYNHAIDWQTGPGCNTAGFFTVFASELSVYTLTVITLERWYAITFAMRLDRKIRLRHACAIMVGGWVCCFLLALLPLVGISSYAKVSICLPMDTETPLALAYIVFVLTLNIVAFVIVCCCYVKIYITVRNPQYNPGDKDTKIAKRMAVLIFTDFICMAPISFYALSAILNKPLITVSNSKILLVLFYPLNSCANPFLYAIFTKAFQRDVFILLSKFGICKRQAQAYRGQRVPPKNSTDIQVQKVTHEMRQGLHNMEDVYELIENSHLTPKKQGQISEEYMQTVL", "experiment": "qHTS assay to identify small molecule agonists of the thyroid stimulating hormone receptor (TSHR) signaling pathway (AID 1224843); also: nearly all actives have a fitted effect of over 45% in size", "settings": "TSHR-HEK293 cells, cAMP HTRF, agonist mode, 30 min; series mostly up to 92.4 µM; activation: at the top concentration", "in_short": "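TSHR-expressing HEK293 cells (800 per well) were exposed to compounds for 30 min at room temperature. cAMP was then detected by HTRF competition with cAMP-d2 and anti-cAMP cryptate, read after 1 h at room temperature. Fifteen concentrations, triplicate.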"}
{"smiles": "Cc1ccc(Br)cc1", "activation": "-2.27%"}
{"smiles": "Clc1ccc2c(c1)Nc1ccccc1S2", "activation": "17.5% [at 42.5 µM]"}
{"smiles": "Cc1cc(O)c(Cl)cc1C", "activation": "-17.8%"}
{"smiles": "CCCCCCCCCCCCCCCC(=O)OC", "activation": "-0.158% [at 19 µM]"}
{"smiles": "N#CC1(N)CCCCC1", "activation": "-0.22%"}
{"smiles": "CCCc1ccc(O)c(OC)c1", "activation": "-2.52%"}
{"smiles": "CC(C)C(=O)Nc1cccc(C2CN3CCSC3=N2)c1", "note": "(centres undefined)", "activation": "2.78% [at 42.5 µM]"}
{"smiles": "CC1(C)S[C@@H]2[C@H](NC(=O)Cc3ccccc3)C(=O)N2[C@H]1C(=O)O", "note": "(tested in a mixture with another compound)", "activation": "-1.16% [at 42.5 µM]"}
{"smiles": "CCO/C=C1\\N=C(c2ccccc2)OC1=O", "activation": "2%"}
{"smiles": "Cc1ccccc1C#N", "activation": "-5.84%"}
{"smiles": "c1coc(Cn2cccc2)c1", "activation": "-0.832%"}
{"smiles": "COCc1nnc(-c2ccc[n+]([O-])c2)n1-c1c(Cl)c(Cl)cc2[nH]c(=O)c(=O)[nH]c12", "activation": "7.8%"}
{"smiles": "CN(C)CCc1c[nH]c2ccc(C[C@H]3COC(=O)N3)cc12", "activation": "-0.917% [at 42.5 µM]"}
{"smiles": "CCC(C)SSC(C)CC", "note": "(centres undefined)", "activation": "-11.5%"}
